High-throughput results from PubChem BioAssay.
Shown are actives, neighbours in structure and some others; about 6.7% of the full set was active somewhere.
C diff growth = C. difficile growth inhibition; Clostridium difficile clinical isolate growth, OD600, 24 h; hits give low values; growth activity, negative = inhibition, % at 16 µg/mL (by protocol); hit rate 0.25% among 86,000; AID 1259249;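 active = mean growth activity at or below -80% and every replicate also at or below -80%; inconclusive = mean at or below -80% but some replicate above -80%; inactive = mean growth activity above -80%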;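 also: 0% = DMSO wells and -100% = levofloxacin 16 µg/mL wells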
T cruzi growth-1 = blocks T. cruzi growth in NIH3T3 culture; T. cruzi beta-gal in NIH3T3, GalScreen luminescence, 90 h; inhibition, % at 8.34 µM; hit rate 5.9% among 77,000;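 active = mean inhibition above about 93%, with at least 55% of replicates each passing it, limit read from the data, passing the limit was not always enough; inconclusive = only one of those two conditions holds; inactive = neither condition holds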
Pf Dd2 inh = blocks growth of Plasmodium falciparum Dd2 parasites; AID 1159554; activity change, % at 10 µM; hit rate 2.3% among 94,000; P. falciparum Dd2 growth, SYBR Green, 72 h; hits give low values; in the data active = activity change below about -80%; inconclusive = no clear call, values can overlap the other calls
T cruzi growth-2 = Trypanosoma cruzi proliferation inhibition; shares compounds with T cruzi growth-1; T. cruzi beta-gal in NIH3T3, GalScreen luminescence, 90 h; inhibition, % at 8.35 µM; hit rate 72% among 5,600; AID 651739;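 active = mean replicate inhibition above about 95% and at least 55% of replicates individually reaching it, limit read from the data; inconclusive = only one of the two criteria is met; inactive = neither criterion is met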
T cruzi growth-3 = Trypanosoma cruzi proliferation inhibition. inhibition, % at 2.09 µM. shares compounds with T cruzi growth-1. hit rate 21% among 5,600. T. cruzi beta-gal in NIH3T3, GalScreen luminescence, 90 h;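 active = mean inhibition above about 95%, with at least 55% of replicates also reaching it, limit read from the data; inconclusive = meets just one of the two conditions; inactive = meets neither condition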;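 also: plate controls were neutral control median for no effect and positive control median for full effect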
3T3 cytotox = cytotoxicity in mouse NIH/3T3 fibroblasts; AID 651742; NIH/3T3 viability, CellTiter-Glo ATP luminescence, 90 h; hit rate 14% among 5,600; shares compounds with T cruzi growth-1; cytotoxicity (signal decrease), % at 8.35 µM;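 active = mean signal decrease across replicates above about 35% based on untreated-well scatter, with enough replicates individually passing, limit read from the data; inconclusive = no rule stated though some were filed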;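 also: 0% = median of neutral control wells and 100% = median of positive control wells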
3T3 cytotox 2 = kills mouse NIH/3T3 fibroblasts; shares compounds with T cruzi growth-1; NIH/3T3 viability, CellTiter-Glo ATP luminescence, 90 h; inhibition, % at 24.9 µM; hit rate 56% among 5,600; AID 651744;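 active = mean loss of cell viability signal at or above a set limit, and enough replicates individually reaching it; inconclusive = meets only the mean limit or only the replicate share; inactive = meets neither condition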;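 also: 0% = median of neutral control wells and 100% = median of positive control wells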
Active calls of the source: *; ? = inconclusive; · = no result given.

SMILES | C diff growth | T cruzi growth-1 | Pf Dd2 inh | T cruzi growth-2 | T cruzi growth-3 | 3T3 cytotox | 3T3 cytotox 2
Cc1ccc(-c2ccc([C@@H]3[C@H](CO)N4CCCCN(C(=O)Nc5ccccc5)C[C@@H]34)cc2)cc1 | -92* | ? | -9 | 105* | 106* | 120* | 105*
COCC#Cc1ccc2c(c1)O[C@@H](CN(C)S(=O)(=O)c1ccc(F)cc1)[C@@H](C)CN([C@@H](C)CO)S2(=O)=O | 8 | 84 | -44 | · | · | · | ·
COc1cccc(C#Cc2ccc([C@@H]3[C@@H](C#N)N(C(=O)C4CCC4)[C@@H]3CO)cc2)c1 | 15 | 102* | -29 | 109* | 61 | 23 | 10
C[C@@H]1CCCCO[C@H](CN(C)C(=O)Nc2ccc3c(c2)OCO3)[C@H](C)CN([C@H](C)CO)C(=O)c2cc(NC(=O)CCCN(C)C)ccc2O1 | 3 | 104* | -54 | 6 | 2 | -1 | 8
Cc1ccc(-c2ccc3c(c2)O[C@@H](CN(C)Cc2cccnc2)[C@H](C)CN([C@@H](C)CO)S3(=O)=O)cc1 | -14 | 117* | -81* | 98* | 96* | 51* | 100*
COc1ccccc1CNC(=O)C[C@H]1CC[C@@H]2[C@H](COC[C@@H](O)CN2Cc2cccc(-c3ccncc3)c2)O1 | 2 | ? | · | 96* | 93 | 29 | 59*
COc1ccc(CN(C)C[C@H]2OCCCC[C@@H](C)Oc3ccc(NC(=O)Nc4ccc5c(c4)OCO5)cc3C(=O)N([C@@H](C)CO)C[C@@H]2C)cc1 | · | 94 | -57 | · | · | · | ·
COCCNC(=O)C[C@H]1C[C@H]2c3cc(NS(=O)(=O)c4ccc(F)cc4)ccc3O[C@H]2[C@@H](CO)O1 | -2 | -62 | 5 | · | · | · | ·
CC(C)NC(=O)N(C)C[C@H]1Oc2cc(-c3ccccc3)ccc2S(=O)(=O)N([C@H](C)CO)C[C@H]1C | -7 | 56 | 13 | · | · | · | ·
C[C@@H]1CN([C@H](C)CO)C(=O)c2cc(NC(=O)Cc3ccccc3)ccc2O[C@@H]1CN(C)Cc1ccc(C(F)(F)F)cc1 | 0 | 34 | 9 | · | · | · | ·
C[C@@H]1CN([C@@H](C)CO)C(=O)c2cc(NC(=O)Cc3cn(C)c4ccccc34)ccc2O[C@H]1CN(C)Cc1ccncc1 | -1 | 46 | -21 | · | · | · | ·
COc1ccc(-c2ccc([C@H]3[C@@H](C#N)N(C(=O)C4CCCC4)[C@@H]3CO)cc2)cc1 | 10 | 106* | -45 | 78 | 24 | 12 | 14
CNC[C@@H]1Oc2ncc(C#CC3(O)CCCC3)cc2C(=O)N([C@@H](C)CO)C[C@H]1C | 3 | · | 4 | · | · | · | ·
C[C@@H]1CN([C@H](C)CO)C(=O)Cc2cc(NC(=O)Nc3ccc4c(c3)OCO4)ccc2O[C@@H]1CN(C)Cc1ccc(C(F)(F)F)cc1 | 4 | 74 | 2 | · | · | · | ·
Cc1ccccc1-c1ccc([C@H]2[C@H]3CN(C(=O)Nc4ccc(F)cc4)CCCCN3[C@H]2CO)cc1 | 17 | 101* | -32 | 111* | 56 | 25 | 76*
Cc1noc(C)c1S(=O)(=O)N(C)C[C@@H]1OCCCC[C@@H](C)Oc2ccc(NC(=O)Nc3ccccc3)cc2C(=O)N([C@@H](C)CO)C[C@H]1C | 5 | · | -24 | · | · | · | ·
O=C(C[C@@H]1C[C@H]2c3cc(NC(=O)NC4CCCC4)ccc3O[C@H]2[C@H](CO)O1)NCc1ccc(-c2ccccc2)cc1 | -4 | 100* | -19 | 105* | ? | -12 | 51*
CN(C)CC#Cc1ccc([C@@H]2[C@@H](CO)N3CCCCN(C(=O)CN(C)C)C[C@@H]23)cc1 | 0 | 19 | -4 | · | · | · | ·
COc1ccccc1-c1ccc2c(c1)O[C@@H](CN(C)S(=O)(=O)c1ccccc1)[C@H](C)CN([C@H](C)CO)S2(=O)=O | 7 | ? | -82* | 105* | 50 | 37* | 39*
CCCC(=O)Nc1ccc2c(c1)OC[C@@H](C)N(C(=O)CC1CC1)C[C@@H](C)[C@H](OC)CN(C)C2=O | · | 25 | 16 | · | · | · | ·
